Screens (PubChem)
The sample as a whole holds a higher share of hits than the screen did.
Dicer processing: inhibitors of Dicer pre-microRNA processing, primary screen, biochemical, cat-ELCCA, chemiluminescence | cat-ELCCA pre-miR-21 Dicer processing; hits give high values | z-score at 25 µM | 47,000 compounds, 6% hits | AID 1347074, 2019; in the data active = z-score above about 3, passing the limit was not always enough;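 also: higher signal means more uncleaved substrate so more Dicer inhibition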
Hits are given with their value; n = inactive.

SMILES	Dicer processing
Cc1ccnc(SCC(=O)Nc2ncc(Br)s2)n1	n
Cc1ccc(S(=O)(=O)/C(C#N)=C/Nc2cc(C(F)(F)F)cc(C(F)(F)F)c2)cc1	3.7
CCN(CC)c1ncc2c(=S)[nH]c(=S)[nH]c2n1	n
CCOC(=O)c1sc(N2C(=O)c3oc4ccccc4c(=O)c3C2c2ccc(N(C)C)cc2)nc1C (stereo not drawn)	n
O=C1CC(Cc2ccc(Cl)cc2)C(=O)N1Cc1ccccc1 (stereo not drawn)	3.3
O=C(OCCN1CCN(C2=NS(=O)(=O)c3ccccc32)CC1)c1cccc2ccccc12	3.2
O=C(O)c1ccc(Nc2nc(-c3cccnc3)cs2)cc1	6.61
CCOC(=O)CSc1nc(C)cc(C)c1C#N	n
CC1(C)CC(=O)c2cc(C(=O)NC3CCCCC3)c(=O)n(-c3ccc(Cl)cc3)c2C1	n
O=C(Nc1cccc(C(F)(F)F)c1)n1nc(C(F)(F)F)c2cnccc21	n
O=C1C(=O)N(c2cccnc2)C(c2ccc(F)cc2)/C1=C(\O)c1ccc(Cl)cc1 (stereo not drawn)	n
S=C(NNc1nccc(-c2cccnc2)n1)Nc1ccccc1	n
O=C(Nc1ccccc1)N1CCSCC1	n
N/C(=N\S(=O)(=O)c1ccc(Cl)cc1)N1CCSCC1	3.56
CCOC(=O)CC(N)=NNc1ccccc1[N+](=O)[O-]	n
C=CCN1C(=O)C(O)(CC(=O)c2ccc3c(c2)OCO3)c2ccccc21 (stereo not drawn)	4.29
COc1ccc2[nH]c(=O)c(-c3noc(-c4ccc(Cl)cc4)n3)cc2c1	n
Cc1ccc(-n2nnc(-c3ccc(Cl)cc3)n2)cc1	n
CCCn1c2ccc(F)cc2c2nnc(SCCN(CC)CC)nc21	n
CCOC(=O)c1sc(=S)n(C)c1C	n
CCN(CCS(=O)(=O)c1ccc(Cl)cc1)C(=O)Nc1ccccc1	3.3
O=C1C2ON(c3ccc(Cl)cc3)C(c3cccs3)C2C(=O)N1c1ccc(N2CCOCC2)cc1 (stereo not drawn)	n
COc1ccc(C(c2ccc(N(C)C)cc2)c2ccc(N(C)C)cc2)c(C)c1C	3.2
CCCOc1ccc(C2c3c(oc4ccccc4c3=O)C(=O)N2c2ccc(C)cn2)cc1 (stereo not drawn)	n
c1ccc(-c2ccc(-c3nc(-c4cccnc4)no3)cc2)cc1	3.2
SMILES	Dicer processing
O=C(Nc1ccccc1)c1cc2sccc2s1	n
COc1ccc(OCc2nc3ccccc3[nH]2)cc1	n
CCOc1ccc(OCC)c(S(=O)(=O)n2cc(C)nc2CC)c1	n
O=C(NCCN1CCOCC1)c1cc2nc3c(c(C(F)(F)F)n2n1)CCc1ccccc1-3	4.34
O=C(Nc1ccccc1)c1cc2ccc3ccccc3c2s1	3.5
C=C1SC(Nc2cccc(C)c2)=NC1(C)C	n
CC1CCC(C(C)C)C(NC(=S)Nc2cccc(F)c2)C1 (stereo not drawn)	n
O=C(O)c1cccc(C(=O)O)c1Br	n
C(=N\Nc1nc2ccccc2s1)/c1cccs1	n
CC(C)c1ccc(C2/C(=C(\O)c3ccc(F)cc3)C(=O)C(=O)N2CCCN(C)C)cc1 (stereo not drawn)	n
FC(F)(F)c1c2c(nc3cc(C4CC4)nn13)-c1ccccc1CC2	n
Cn1c(=O)c2c(-c3ccccc3)n(-c3ccccc3N)cc2n(C)c1=O	n
CCOC(=O)/C(C#N)=C/c1ccccc1	n
FC(F)(F)c1cc(-n2nncc2-c2ccccc2)cc(C(F)(F)F)c1	n
Cc1cc(C)n2nc(C)c(-c3ccc(Cl)cc3)c2n1	n
Cc1ccc2nc(Cc3nc4ccc(C)cc4[nH]3)[nH]c2c1	n
COc1cc(Nc2c(C#N)cnc3cc(OCCCN4CCN(C)CC4)c(OC)cc23)c(Cl)cc1Cl	n
CCC(Sc1nnc2c3ccccc3n(C)c2n1)C(=O)Nc1nnc(C)s1 (stereo not drawn)	n
CN(C)c1ccc(C2Nc3ccccc3NC3=C2C(=O)CC(c2ccccc2)C3)cc1 (stereo not drawn)	n
COc1cc([N+](=O)[O-])c(OC)cc1SCC(=O)NNC(=S)Nc1ccc(F)cc1	n
COc1ccc(OC(=O)Nc2csc(Cc3ccsc3)n2)cc1	n
Cc1ccc(N/N=C(/C#N)C(=O)C2CC2)cc1	n
CC1(C)OC(=O)c2ccccc2-c2ccccc21	n
COC(=O)c1ccc(C2Oc3ccccc3C3CC(c4cc(OC)ccc4O)=NN32)cc1 (stereo not drawn)	n
Brc1ccc(Cc2cn3cc(-c4ccccc4)nc3s2)cc1	n
SMILES	Dicer processing
O=C1SC(Nc2ccccc2F)C(=O)N1c1ccccc1 (stereo not drawn)	3.38
FC(F)(F)c1cnc(/C=N/NC(=S)Nc2ccc(Cl)cc2)c(Sc2ccc(Cl)cc2)c1	n
CCOC(=O)C1=C(C)N2CCN=C2S1	n
Cc1nn(C)c(Cl)c1S(=O)(=O)Nc1ccc(Oc2ccc(F)cc2)cc1	3.2
O=C(O)CCSc1ccc2ccccc2c1	n
O=C(CC1(O)C(=O)Nc2ccccc21)CC1(O)C(=O)Nc2ccccc21 (stereo not drawn)	n
